Results taken from PubChem BioAssay (Tox21).
Where “and” joins values, the source holds several entries; their conditions need not be identical. Identical values can stand only once. Records with an inconclusive call do not appear. Entries that show only a call come without a potency. Some structures have more than one record in an assay (separate samples or runs), and their calls can disagree. Calls of active or inactive are those of the source. Unless noted, the call rests on the fitted dose curve; in most records, active means well fitted curve in the direction sought with a large enough effect in the repeat runs; inconclusive means weak or mixed curves; inactive means no such curve, though single readings can be large; an effect the other way counts as inactive or inconclusive.

Key:
[1] = qHTS assay to identify small molecule agonists of the peroxisome proliferator-activated receptor delta (PPARd) signaling pathway - cell viability counter screen (AID 743211); further: nearly all actives have a fitted effect of over 55% in size; further: potency means the concentration at half of the fitted maximal effect
Method in brief: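 PPARd-bla HEK293H cells (UAS-beta-lactamase reporter) were treated with compounds for 17 h at 37 C. Viability was then read in the same wells by CellTiter-Glo luminescence after 30 min at room temperature.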

[2] = qHTS assay to identify small molecule antagonists of the peroxisome proliferator-activated receptor delta (PPARd) signaling pathway - cell viability counter screen (AID 743213); further: nearly all actives have a fitted effect of over 50% in size; further: potency means the concentration at half of the fitted maximal effect
Method in brief: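 In this counter screen, HEK293H cells carrying a UAS-beta-lactamase reporter are co-treated with test compounds and 300 nM L165041 (final) for 17 h at 37 C; cell viability is quantified by CellTiter-Glo luminescence.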

[3] = qHTS assay to identify small molecule agonists of the farnesoid-X-receptor (FXR) signaling pathway - cell viability counter screen (AID 743218); further: nearly all actives have a fitted effect of over 45% in size; further: potency means the concentration at half of the fitted maximal effect
Method in brief: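 In GeneBLAzer FXR-UAS-bla HEK 293T cells, compounds act for 16 h at 37 C. Cell viability is then scored in the reporter wells by CellTiter-Glo, 30 min at RT, luminescence.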

[4] = qHTS assay to identify small molecule antagonists of the farnesoid-X-receptor (FXR) signaling pathway - cell viability counter screen (AID 743221; active means well fitted cell-killing curve with a large enough effect in the repeat runs, not every such curve was filed as active; further: nearly all actives have a fitted effect of over 50% in size; further: potency means the concentration at half of the fitted maximal effect)
Method in brief: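 FXR-UAS-bla HEK 293T cells were treated with test compounds plus chenodeoxycholic acid (50 uM final) for 16 h at 37 C. Cell viability in the same wells was then read as CellTiter-Glo luminescence after 30 min at room temperature.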

[5] = molecular target: Peroxisome proliferator-activated receptor delta (Homo sapiens) (UniProt Q03181); test: qHTS assay to identify small molecule antagonists of the peroxisome proliferator-activated receptor delta (PPARd) signaling pathway (AID 743215; active means well fitted inhibition curve with a large enough effect in the signal ratio in the repeat runs, not every such curve was filed as active; the % refers to the signal ratio;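 further: cells stimulated with agonist L165041 at 300 nM final during compound exposure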; further: potency means the concentration at half of the fitted maximal effect; on ratio activity, negative = inhibition: series mostly up to about 62 µM)
Sequence of Peroxisome proliferator-activated receptor delta (Homo sapiens) (Q03181 whole entry, looked up): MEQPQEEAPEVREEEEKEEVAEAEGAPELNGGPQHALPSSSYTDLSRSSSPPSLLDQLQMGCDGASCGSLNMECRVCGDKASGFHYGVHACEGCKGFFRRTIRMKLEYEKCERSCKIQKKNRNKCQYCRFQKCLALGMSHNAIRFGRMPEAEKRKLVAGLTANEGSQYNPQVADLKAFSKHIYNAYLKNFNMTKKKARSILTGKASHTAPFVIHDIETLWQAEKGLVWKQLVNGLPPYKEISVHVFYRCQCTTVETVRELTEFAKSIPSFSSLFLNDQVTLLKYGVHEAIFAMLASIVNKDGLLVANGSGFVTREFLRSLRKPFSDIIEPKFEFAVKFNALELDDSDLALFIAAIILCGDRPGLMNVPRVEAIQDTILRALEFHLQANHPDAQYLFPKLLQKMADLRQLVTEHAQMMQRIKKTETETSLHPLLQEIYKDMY
Method in brief: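 Antagonist-mode beta-lactamase reporter screen: HEK293H cells with UAS-bla under PPARd control, stimulated by 300 nM L165041 (final) alongside test compound for 17 h at 37 C, then FRET fluorescence after 2 h substrate incubation.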

[6] = molecular target: Vitamin D3 receptor (Homo sapiens) (UniProt P11473); test: qHTS assay to identify small molecule agonists of the vitamin D receptor (VDR) signaling pathway (AID 743222; calls by dose curve)
Sequence of Vitamin D3 receptor (Homo sapiens) (P11473 whole entry, looked up): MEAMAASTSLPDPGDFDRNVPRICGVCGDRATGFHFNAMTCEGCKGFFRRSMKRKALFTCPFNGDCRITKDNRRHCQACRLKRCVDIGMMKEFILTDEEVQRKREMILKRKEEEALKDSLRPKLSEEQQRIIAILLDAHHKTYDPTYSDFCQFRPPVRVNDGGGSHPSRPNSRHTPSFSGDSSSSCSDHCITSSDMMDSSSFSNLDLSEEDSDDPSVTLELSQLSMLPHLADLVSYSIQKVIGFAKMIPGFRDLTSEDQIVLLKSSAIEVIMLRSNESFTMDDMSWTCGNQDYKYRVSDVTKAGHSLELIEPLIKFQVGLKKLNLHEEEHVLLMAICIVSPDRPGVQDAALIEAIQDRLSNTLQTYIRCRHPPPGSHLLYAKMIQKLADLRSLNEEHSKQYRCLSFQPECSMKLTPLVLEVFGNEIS
Method in brief: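 Agonist activity measured in VDR-bla reporter cells. Exposure 16 h, 37C, 5% CO2; detection by B/G FRET substrate, 2 h RT.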

[7] = molecular target: Vitamin D3 receptor (Homo sapiens) (UniProt P11473); test: qHTS assay to identify small molecule antagonists of the vitamin D receptor (VDR) signaling pathway (AID 743223; active means well fitted inhibition curve with a large enough effect in the signal ratio in the repeat runs, not every such curve was filed as active; the % refers to the signal ratio; further: potency means the concentration at half of the fitted maximal effect)
Method in brief: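 VDR-bla cells were plated, incubated 4 h at 37C, then given compound and 1alpha,25-dihydroxyvitamin D3 (3 nM final). After 16 h at 37C, LiveBLAzer B/G FRET substrate was added for 2 h at room temperature and fluorescence read.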

[8] = molecular target: Peroxisome proliferator-activated receptor delta (Homo sapiens) (UniProt Q03181); test: qHTS assay to identify small molecule agonists of the peroxisome proliferator-activated receptor delta (PPARd) signaling pathway (AID 743212; calls by dose curve)
Method in brief: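 Quantitative high-throughput agonist screen in a HEK293H beta-lactamase reporter line under UAS control. Compounds in DMSO, at 37 C. Fluorescence read after 2 h with FRET substrate at room temperature.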

[9] = molecular target: Bile acid receptor (Homo sapiens) (UniProt Q96RI1); test: qHTS assay to identify small molecule antagonists of the farnesoid-X-receptor (FXR) signaling pathway (AID 743217; active means well fitted inhibition curve with a large enough effect in the signal ratio in the repeat runs, not every such curve was filed as active; the % refers to the signal ratio)
Sequence of Bile acid receptor (Homo sapiens) (Q96RI1 whole entry, looked up): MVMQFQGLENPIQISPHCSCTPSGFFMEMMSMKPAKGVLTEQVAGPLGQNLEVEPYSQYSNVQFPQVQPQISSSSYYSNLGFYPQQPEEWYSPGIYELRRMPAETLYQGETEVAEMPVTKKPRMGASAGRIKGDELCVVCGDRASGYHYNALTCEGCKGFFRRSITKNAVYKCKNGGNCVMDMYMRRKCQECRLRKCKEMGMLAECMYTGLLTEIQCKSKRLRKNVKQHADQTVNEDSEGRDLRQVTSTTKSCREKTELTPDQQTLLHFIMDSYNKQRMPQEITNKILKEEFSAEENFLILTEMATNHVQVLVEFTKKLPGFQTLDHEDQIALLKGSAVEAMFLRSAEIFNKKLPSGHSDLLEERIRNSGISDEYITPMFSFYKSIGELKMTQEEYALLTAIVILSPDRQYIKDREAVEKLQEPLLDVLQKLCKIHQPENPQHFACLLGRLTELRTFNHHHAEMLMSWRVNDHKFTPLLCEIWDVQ
Method in brief: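 Beta-lactamase reporter under UAS control in HEK 293T cells; compound exposure 16 h at 37 °C in the presence of chenodeoxycholic acid (50 uM final); signal from B/G FRET substrate after 2 h at room temperature.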

[10] = molecular target: Bile acid receptor (Homo sapiens) (UniProt Q96RI1); test: qHTS assay to identify small molecule agonists of the farnesoid-X-receptor (FXR) signaling pathway (AID 743220; active means well fitted activation curve with a large enough effect in the signal ratio in the repeat runs, not every such curve was filed as active; the % refers to the signal ratio; further: potency means the concentration at half of the fitted maximal effect)
Method in brief: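 Beta-lactamase reporter under UAS control in GeneBLAzer FXR HEK 293T cells (5000/well) measured with LiveBLAzer FRET substrate after 2 h at room temperature. Compound exposure lasted 16 h at 37C.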

Structure (SMILES): NCCO
- Potency [1]: inactive
- Potency [2]: inactive
- Potency [3]: inactive
- Potency [4]: inactive

Structure (SMILES): OCCOCCN1CCN(C(c2ccccc2)c2ccc(Cl)cc2)CC1 (configuration not stated)
- Potency [1]: inactive
- Potency [2]: 43.1 µM (active)
- Potency [5]: inactive
- Potency [3]: inactive
- Potency [4]: inactive
- Potency [6]: inactive
- Potency [7]: inactive

Structure (SMILES): c1ccc2c(c1)-c1cccc3c1c-2cc1ccccc13
- Potency [1]: inactive
- Potency [2]: inactive
- Potency [5]: inactive
- Potency [3]: inactive
- Potency [4]: inactive

Structure (SMILES): NC12CC3CC(CC(C3)C1)C2
- Potency [1]: inactive
- Potency [2]: inactive
- Potency [5]: inactive
- Potency [3]: inactive
- Potency [4]: inactive
- Potency [6]: inactive

Structure (SMILES): CC(C)(C)NC(=O)[C@@H]1CN(Cc2cccnc2)CCN1C[C@@H](O)C[C@@H](Cc1ccccc1)C(=O)N[C@H]1c2ccccc2C[C@H]1O
- Potency [1]: inactive
- Potency [2]: inactive
- Potency [3]: inactive
- Potency [4]: inactive
- Potency [6]: inactive
- Potency [7]: inactive

Structure (SMILES): CC[C@H]1CN2CCc3cc(OC)c(OC)cc3[C@@H]2C[C@@H]1C[C@H]1NCCc2cc(OC)c(OC)cc21
- Potency [1]: 43.8 µM (active)
- Potency [5]: 0.438 µM (active)
- Potency [3]: 27.6 µM (active) and inactive
- Potency [4]: inactive
- Potency [6]: inactive
- Potency [7]: 492 nM (active)

Structure (SMILES): O=C(O)Cn1cnnn1
- Potency [8]: inactive
- Potency [2]: inactive
- Potency [5]: inactive
- Potency [9]: inactive
- Potency [3]: inactive
- Potency [10]: inactive
- Potency [4]: inactive
- Potency [6]: inactive
- Potency [7]: inactive

Structure (SMILES): CC(C)(C)c1ccc(O)c(C(C)(C)C)c1
- Potency [1]: 38.7 µM (active) and 49 µM (active)
- Potency [2]: 38.7 µM (active) and 49 µM (active)
- Potency [4]: 54.9 µM (active)
- Potency [6]: inactive

Structure (SMILES): CCCCCCCCCCCCCC[P+](CCCC)(CCCC)CCCC
- Potency [1]: 6.88 µM (active) and 8.71 µM (active)
- Potency [2]: 7.72 µM (active) and 11 µM (active)
- Potency [3]: 19.4 µM (active) and 24.5 µM (active)
- Potency [4]: 21.8 µM (active) and 21.9 µM (active)
- Potency [7]: 19.4 µM (active) and 24.5 µM (active)

Structure (SMILES): Cc1ccc(-c2cc(C(F)(F)F)nn2-c2ccc(S(N)(=O)=O)cc2)cc1
- Potency [1]: 54.9 µM (active)
- Potency [2]: inactive
- Potency [3]: inactive
- Potency [4]: inactive

Structure (SMILES): O=S(=O)(O)c1ccc2nc(-c3ccccc3)[nH]c2c1
- Potency [1]: 8.29 µM (active)
- Potency [5]: inactive
- Potency [9]: inactive
- Potency [3]: inactive
- Potency [10]: inactive
- Potency [4]: 7.39 µM (active)

Structure (SMILES): CCCCCCCCCCCCCCCCCl
- Potency [1]: inactive
- Potency [2]: inactive
- Potency [3]: inactive
- Potency [4]: inactive
- Potency [6]: inactive
- Potency [7]: inactive

Structure (SMILES): Cc1cc(C(C)(C)C)c(O)c(C(C)(C)C)c1
- Potency [8]: inactive
- Potency [2]: inactive
- Potency [5]: inactive
- Potency [9]: inactive
- Potency [3]: inactive
- Potency [10]: inactive
- Potency [4]: inactive

Structure (SMILES): c1cc(C(c2ccc(OCC3CO3)cc2)C(c2ccc(OCC3CO3)cc2)c2ccc(OCC3CO3)cc2)ccc1OCC1CO1 (configuration not stated)
- Potency [1]: inactive
- Potency [2]: inactive
- Potency [4]: inactive

Structure (SMILES): NC(Cc1ccc(Cl)cc1)C(=O)O (configuration not stated)
- activation [8]: 2.85% [at 0.55 µM] (inactive)
- viability change, negative = cytotoxic [2]: 1.71% [at 0.575 µM] (inactive)
- ratio activity, negative = inhibition [5]: 5.74% [at 0.575 µM] (inactive)
- activity change, negative = inhibition [9]: 10.5% [at 0.55 µM] (inactive)
- viability change, negative = cytotoxic [3]: 0.639% [at 0.55 µM] (inactive)
- activation [10]: 2.17% [at 0.55 µM] (inactive)
- activity change, negative = cytotoxicity [4]: 5.76% [at 0.55 µM] (inactive)
- activation [6]: 0.21% [at 0.554 µM] (inactive)
- activity change, negative = inhibition [7]: -2.76% [at 0.628 µM] (inactive)

Structure (SMILES): O
- Potency [1]: inactive
- Potency [2]: inactive
- Potency [3]: inactive
- Potency [4]: inactive

Structure (SMILES): O=C1OC2(c3ccc(O)cc3Oc3cc(O)ccc32)c2ccccc21
- Potency [1]: inactive
- Potency [2]: inactive
- Potency [3]: inactive
- Potency [4]: inactive

Structure (SMILES): CC(C(O)c1ccc(O)cc1)N1CCC(Cc2ccccc2)CC1 (configuration not stated)
- Potency [1]: inactive
- Potency [2]: inactive
- Potency [3]: inactive
- Potency [4]: inactive

Structure (SMILES): COc1ccc(CCN(C)CCCC(C#N)(c2ccc(OC)c(OC)c2)C(C)C)cc1OC (configuration not stated)
- Potency [1]: inactive
- Potency [2]: inactive
- Potency [3]: inactive
- Potency [4]: inactive

Structure (SMILES): OCCN1CCNCC1
- Potency [8]: inactive
- Potency [2]: inactive
- Potency [5]: inactive
- Potency [9]: inactive
- Potency [3]: inactive
- Potency [10]: inactive
- Potency [4]: inactive
- Potency [6]: inactive
- Potency [7]: inactive

Structure (SMILES): CC(=O)O[C@]1(C(C)=O)CC[C@H]2[C@@H]3C[C@H](C)C4=CC(=O)CC[C@]4(C)[C@H]3CC[C@@]21C
- Potency [8]: inactive
- Potency [2]: inactive
- Potency [5]: inactive
- Potency [9]: inactive
- Potency [3]: inactive
- Potency [10]: inactive
- Potency [4]: inactive

Structure (SMILES): Nc1cc(Cl)c(-c2cc(Cl)c(N)cc2Cl)cc1Cl
- Potency [1]: 48.9 µM (active) and 43.6 µM (active)
- Potency [2]: 24.5 µM (active)
- Potency [3]: 43.6 µM (active) and 12.3 µM (active)
- Potency [4]: 38.9 µM (active)

Structure (SMILES): CC(C)(C)c1ccccc1
- Potency [1]: inactive
- Potency [2]: inactive
- Potency [3]: inactive
- Potency [4]: inactive
- Potency [6]: inactive

Structure (SMILES): Nc1ccc(O)cc1
- Potency [1]: inactive
- Potency [9]: inactive
- Potency [3]: 25.5 µM (active) and inactive
- Potency [10]: 20.3 µM (active) and inactive
- Potency [4]: inactive

Structure (SMILES): Cc1cc(C2(c3cc(C)c(O)cc3C)OS(=O)(=O)c3ccccc32)c(C)cc1O
- Potency [1]: inactive
- Potency [2]: inactive
- Potency [3]: inactive
- Potency [4]: inactive

Structure (SMILES): COc1cc(C(=S)N2CCOCC2)ccc1O
- Potency [1]: inactive
- Potency [5]: inactive
- Potency [4]: inactive

Structure (SMILES): Cc1cccc(O)c1C
- Potency [8]: inactive
- Potency [2]: inactive
- Potency [5]: inactive
- Potency [9]: inactive
- Potency [3]: inactive
- Potency [10]: inactive
- Potency [4]: inactive
- Potency [6]: inactive
- Potency [7]: inactive

Structure (SMILES): CCc1cc(C(C)(C)C)c(O)c(C(C)(C)C)c1
- Potency [8]: inactive
- Potency [2]: inactive
- Potency [5]: inactive
- Potency [9]: inactive
- Potency [3]: inactive
- Potency [10]: inactive
- Potency [4]: inactive
- Potency [6]: inactive

Structure (SMILES): CNCCC(Oc1ccc(C(F)(F)F)cc1)c1ccccc1 (configuration not stated)
- Potency [1]: 27.2 µM (active) and 29.8 µM (active)
- Potency [2]: 17.2 µM (active) and 21.1 µM (active)
- Potency [3]: 21.6 µM (active)
- Potency [4]: 48.4 µM (active)
- Potency [6]: inactive
